Shn3 3UTR inh = inhibitors of Schnurri-3 3'UTR reporter in osteoblasts; Clone20 osteoblast Shn3 3'UTR firefly luciferase, 24 h; inhibition, % at 12.5 µM; 0.52% of 360,000 active; AID 588674;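 active = mean inhibition of at least 75% with every replicate also reaching 75%; inconclusive = mean inhibition at least 75% but some replicate below; inactive = mean inhibition below 75%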;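 also: 0% = median of neutral control wells and 100% = pilot-screen positive control compound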
PfHsp90 yeast 2 = reduces growth (ATP signal) of yeast expressing P. falciparum Hsp90; 0.32% of 310,000 active; inhibition, % at 9.4 µM; S. cerevisiae expressing PfHsp90, BacTiter-Glo ATP, 48 h; yeast lacking PDR1 and PDR3 efflux regulators;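 active = every replicate shows inhibition above about 80%, whatever the replicate mean, limit read from the data; inconclusive = mean inhibition reaches the set limit but some replicate falls short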;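 also: 0% = DMSO neutral controls and 100% = 20 µM radicicol positive controls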
Calb FLC = C. albicans growth modulation with fluconazole | C. albicans CaCi-2 (fluconazole-resistant clinical isolate) + fluconazole, Alamar Blue growth, 48 h | 0.57% of 300,000 active | growth inhibition, % (concentration not given with the values);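 active = growth inhibition above about 58% in most replicates, limit read from the data, passing the limit was not always enough; inconclusive = exactly half the replicates above a set limit; inactive = most replicates below a set limit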;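 also: all wells also contain fluconazole at 8 µg/ml as a sub-toxic cotreatment; 0% = median of DMSO wells and 100% = median of geldanamycin control wells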
Beta cell apopt = beta cell apoptosis inhibition; INS-1E cytokine-induced death, ATP luminescence, 48 h; percent of positive-control rescue, neutral wells zero; 0.8% of 300,000 active; protection from apoptosis, % (test concentration not listed);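 active = Every replicate reaches about 75%, or at least half do and their mean reaches it too, limit read from the data; inconclusive = At least half of replicates reach the limit but their mean does not; inactive = Under half of replicates reach the limit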;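 also: 0% = cytokine-treated negative control wells and 100% = positive control rescue; higher means more ATP so stronger rescue from cytokine killing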
CSC inhib = blocks cancer stem cells | cancer stem cell-like cells viability, luminescence | inhibition, % at 7.5 µM | 1.1% of 300,000 active; in the data active = inhibition above about 75%; inconclusive = no clear call, values can overlap the other calls; tested in HMLE shEcad cells
Starred values were filed as active, the others as inactive; u = inconclusive; x = no result shown. Shown are actives, neighbours in structure and some others; about 2.2% of the full set was active somewhere.

SMILES | Shn3 3UTR inh | PfHsp90 yeast 2 | Calb FLC | Beta cell apopt | CSC inhib
N#Cc1c(Nc2ccccc2)sc(C(=O)c2ccc(F)cc2)c1N | 22.0 | -17.1 | 9.7 | 90.6* | 42.3
Cc1ccc(CNC(=O)c2ccc(Cn3nc(C)c(Cl)c3C)o2)cc1 | 16.5 | 108.7* | 4.4 | 0.6 | -2.7
CSc1nc(C)cc(OCC(=O)N/N=C/c2ccccc2O)n1 | 51.7 | -21.6 | 7.8 | 65.4 | 89.4*
O=C(NC(NC(=S)Nc1ccccc1)C(Cl)(Cl)Cl)c1cccc(Cl)c1 (configuration not stated) | 50.6 | -19.1 | -3.9 | 94.8* | 89.3*
CCCNC(=O)[C@@H]1CCCN1C(=O)[C@@H]1Cc2ccccc2CN1 | -4.2 | 5.0 | 30.7 | -2.9 | -2.2
CCCNC(=O)C1(C)CCN(C(=O)c2ccc3sccc3c2)C1 (configuration not stated) | 23.5 | x | x | x | x
N=C(N)SCc1nc2ccccc2c(=O)n1-c1ccccc1Cl | -31.1 | -6.6 | 4.4 | 18.4 | 93.0*
Cc1n[nH]c(=S)n(NC(=O)/C=C/C(=O)Nn2c(=S)[nH]nc(C)c2=O)c1=O | 2.4 | 8.6 | -7.3 | x | x
COc1c(Br)cc([N+](=O)[O-])c(OC)c1C(=O)NC(=O)Nc1nc(C)cc(C)n1 | 15.0 | 2.6 | 29.6 | x | 0.4
COc1cc(C(=O)N/N=C/c2ccc(OC(=O)c3ccccc3Cl)cc2)ccc1O | -14.7 | 6.4 | 3.4 | -3.3 | -0.7
Cn1c(=O)c(C#N)c(-c2ccc(F)cc2)c2cc(C(=O)c3cc(Cl)cc(Cl)c3O)cnc21 | 17.8 | -22.9 | 6.6 | 27.6 | 124.0*
O=C1/C(=C/c2ccncc2)Cc2ccccc21 | -2.1 | 21.4 | 10.6 | -9.1 | -7.0
c1cc(SC2CCCCC2)cc(-c2nc3cnccn3c2NC2CCCCC2)c1 | 22.8 | -27.0 | x | -1.7 | 104.2*
CO/N=C(\Cn1ncc(NC2CCCCC2)c(Br)c1=O)c1ccc(Cl)cc1 | 87.6* | 0.9 | -4.4 | 0.9 | 43.8
Cc1ccc(S(=O)(=O)Nc2ccc(O)c3ccccc23)c(C)c1 | 1.3 | 17.5 | -16.3 | 96.1* | 31.4
CCCCCCCC(=O)N/N=C/c1ccc([N+](=O)[O-])o1 | 3.7 | x | 101.3* | -0.2 | 7.2
COc1ccc(C(=O)CN2Cc3ccccc3C2=N)cc1 | -39.3 | -0.7 | -2.6 | -2.9 | 2.1
c1ccc(-c2csc3ncnc(NCCCN4CCOCC4)c23)cc1 | 60.1 | -9.1 | 0.5 | -13.2 | -16.4
Cc1cc(Br)c(NC(=O)CN2C(=O)NC3(CCOc4ccccc43)C2=O)c(Br)c1 (configuration not stated) | 1.4 | x | x | x | x
Cc1ccc(NC(=O)CCC(=O)N/N=C/c2ccccc2O)cc1 | 67.2 | 2.1 | 1.5 | 68.4 | 7.1
COC(=O)c1cc(=O)n(CCc2ccc(OC)cc2)c(=Nc2ccc(F)c(Cl)c2)s1 | 8.7 | 2.9 | -1.7 | 52.7 | 100.0*
O=C1c2ccccc2C(=O)N1CCN1CCCCC1 | -2.2 | 13.2 | 5.6 | -3.3 | -5.5
O=C1c2c(Br)c(Br)c(Br)c(Br)c2C(=O)N1c1ccccn1 | -2.9 | -13.5 | 1.7 | -11.2 | 83.8*
C#CCN(C)Cc1ccccc1 | 86.1* | 8.0 | x | -0.3 | -10.9
O=C1/C(=C\c2ccc(O)c(O)c2)SC(=S)N1Cc1ccccc1 | 15.2 | 122.1* | 18.2 | -1.2 | 104.5*
SMILES | Shn3 3UTR inh | PfHsp90 yeast 2 | Calb FLC | Beta cell apopt | CSC inhib
Cc1ccc(-n2c(CC#N)n[nH]c2=S)c(C)c1 | -0.6 | 8.4 | 12.1 | 0.4 | 9.2
COc1ccc2[nH]c(CN3CCC(n4nccc4NC(=O)C4CC4)CC3)c(C)c2c1 | 19.5 | 5.0 | 1.1 | -2.6 | x
C/C(CC(=O)Nc1cc(C)ccn1)=N\NC(=O)c1cccc(C)c1O | 0.3 | 101.1* | 93.7* | 70.8 | 72.8
NC(=S)n1[nH]c(-c2ccccc2)c(N=Nc2ccccc2C(=O)N2CCOCC2)c1=O | -3.5 | -17.6 | 100.3* | 6.9 | -10.1
CCN1C[C@@H]2[C@@H]3C(=O)N(Cc4ccccc4)C(=O)[C@@H]3[C@](Cc3ccccc3)(C1=O)N2C(=O)c1ccc(C)cc1 | -12.9 | 17.4 | x | x | x
CCCOc1ccc(N2C(=O)CC(N3CCC(C(=O)OCC)CC3)C2=O)cc1 (configuration not stated) | 19.6 | 105.0* | -3.0 | -1.6 | -6.3
CN(Cc1ccc(C(C)(C)C)cc1)C(=O)C1CCN(C(=O)Nc2ccccc2)CC1 | -9.9 | x | -2.2 | -1.6 | 30.2
CN1C(=O)Cc2cc(S(=O)(=O)N3CCN(c4ccccc4F)CC3)ccc21 | 24.3 | -7.2 | 15.5 | -1.2 | 4.9

Source: PubChem BioAssay
